In PubChem BioAssay (Tox21):
Records with an inconclusive call do not appear. Calls of active or inactive are those of the source. Unless noted, calls come from the whole dose curve; as a rule, active = well fitted curve in the direction sought with a large enough effect in the repeat runs; inconclusive = weak or mixed curves; inactive = no such curve, though single readings can be large; an effect the other way counts as inactive or inconclusive.

How the values were obtained:
[1] = qHTS assay to identify aromatase inhibitors - cell viability counter screen (AID 743084);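 note: cells stimulated with testosterone during compound exposure; nearly all actives have a fitted effect of over 55% in size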
[2] = target: Aryl hydrocarbon receptor (Homo sapiens) (UniProt P35869); experiment: qHTS assay to identify small molecule that activate the aryl hydrocarbon receptor (AhR) signaling pathway (AID 743085);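 note: HG2L7.5c1 human HepG2 liver cells with stably integrated DRE-driven firefly reporter; series mostly up to about 70 µM; nearly all actives have a fitted effect of over 15% in size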
Aryl hydrocarbon receptor (Homo sapiens), sequence (P35869 whole entry, looked up): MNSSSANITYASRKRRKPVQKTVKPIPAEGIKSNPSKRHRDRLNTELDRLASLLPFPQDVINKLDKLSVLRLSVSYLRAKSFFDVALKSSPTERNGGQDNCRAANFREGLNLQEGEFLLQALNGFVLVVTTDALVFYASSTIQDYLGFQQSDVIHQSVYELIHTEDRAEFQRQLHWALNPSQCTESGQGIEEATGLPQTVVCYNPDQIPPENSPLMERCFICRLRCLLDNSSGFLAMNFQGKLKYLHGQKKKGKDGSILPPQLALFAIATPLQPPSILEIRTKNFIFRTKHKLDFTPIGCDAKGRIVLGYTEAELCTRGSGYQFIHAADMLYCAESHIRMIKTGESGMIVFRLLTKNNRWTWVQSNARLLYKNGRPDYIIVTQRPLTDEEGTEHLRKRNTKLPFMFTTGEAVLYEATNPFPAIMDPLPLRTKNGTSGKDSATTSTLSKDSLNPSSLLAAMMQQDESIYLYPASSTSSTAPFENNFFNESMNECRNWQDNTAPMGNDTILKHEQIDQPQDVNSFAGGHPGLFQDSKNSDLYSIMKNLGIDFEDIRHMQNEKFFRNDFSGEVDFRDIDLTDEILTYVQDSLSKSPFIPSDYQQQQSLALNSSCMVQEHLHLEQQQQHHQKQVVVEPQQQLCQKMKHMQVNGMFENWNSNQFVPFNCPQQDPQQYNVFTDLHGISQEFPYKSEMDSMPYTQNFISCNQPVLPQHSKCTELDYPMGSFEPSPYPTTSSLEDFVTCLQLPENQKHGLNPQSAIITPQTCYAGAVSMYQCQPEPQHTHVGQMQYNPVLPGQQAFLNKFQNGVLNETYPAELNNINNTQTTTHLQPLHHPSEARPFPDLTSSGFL
How it was run: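 Reporter assay in engineered HepG2 line HG2L7.5c1, whose plasmid carries twenty dioxin responsive elements upstream of firefly luciferase. Treatment lasted 24 h at 37C; ONE-Glo luminescence gauged induction.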

[3] = qHTS assay to identify small molecule that activate the aryl hydrocarbon receptor (AhR) signaling pathway - cell viability counter screen (AID 743086);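 note: HepG2 liver cells carrying the AhR DRE luciferase reporter; series mostly up to about 70 µM; nearly all actives have a fitted effect of over 45% in size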
How it was run: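 HepG2-AhR-luc (HG2L7.5c1) cells, 4000/well, treated 24 h at 37 C with compound; viability measured as CellTiter-Fluor fluorescence after 30 min in the same wells as the luciferase read.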

[4] = qHTS assay to identify small molecule phospholipidosis (PLD) inducers (AID 1259344; active = well fitted curve in the direction sought with a large enough effect; an effect the other way counts as inactive or inconclusive)
How it was run: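 Quantitative HTS in HepG2: compound plus LipidTOX Red dye for 24 h, paraformaldehyde fixation with Hoechst 33342, widefield high-content imaging; amiodarone as positive and DMSO as negative control.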

[5] = target: Nuclear receptor subfamily 1 group I member 2 (Rattus norvegicus) (UniProt Q9R1A7); experiment: Rat pregnane X receptor (rPXR) activation by small molecules, qHTS assay (AID 1346983); details: rPXR luciferase reporter cells, One-Glo luminescence, 24 h; max activation: stronger effect = higher value; note: nearly all actives have a fitted effect of over 20% in size
Nuclear receptor subfamily 1 group I member 2 (Rattus norvegicus), sequence (Q9R1A7 whole entry, looked up): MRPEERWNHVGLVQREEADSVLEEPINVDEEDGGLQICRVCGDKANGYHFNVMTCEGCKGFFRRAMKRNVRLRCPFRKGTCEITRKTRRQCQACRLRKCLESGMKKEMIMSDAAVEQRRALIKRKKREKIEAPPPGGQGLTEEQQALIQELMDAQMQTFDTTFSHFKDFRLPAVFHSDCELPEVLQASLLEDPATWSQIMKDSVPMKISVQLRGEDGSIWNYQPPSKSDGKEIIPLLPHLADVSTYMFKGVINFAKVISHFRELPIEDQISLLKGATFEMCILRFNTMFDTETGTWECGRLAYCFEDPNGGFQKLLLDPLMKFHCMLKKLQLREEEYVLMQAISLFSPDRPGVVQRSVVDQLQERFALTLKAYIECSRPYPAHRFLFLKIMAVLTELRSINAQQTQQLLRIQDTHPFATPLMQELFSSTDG
How it was run: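 Cell-based rPXR activation assay: rPXR cells, 2,000 per well, rested 5hr at 37 C, then exposed to compounds in DMSO for 24 hr at 37 C. Luciferase activity read by One-Glo luminescence after 30 min at room temperature.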

[6] = target: Nuclear receptor subfamily 1 group I member 2 (Homo sapiens) (UniProt O75469); experiment: CYP3A4 induction through human pregnane X receptor (PXR) by small molecules, qHTS assay (AID 1346984); note: nearly all actives have a fitted effect of over 40% in size
How it was run: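 DPX-2 reporter cells; 24h cpd, 37C; Luciferin-IPA 3uM final x3h; One-Glo 30 min RT; lumi read.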

[7] = target: Nuclear receptor subfamily 1 group I member 2 (Homo sapiens) (UniProt O75469); experiment: Human pregnane X receptor (PXR) activation by small molecules, qHTS assay (AID 1346985); note: nearly all actives have a fitted effect of over 40% in size
How it was run: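 DPX-2 cells (HepG2 co-transfected with a PXR response element and a CYP3A4-promoter luciferase construct) were seeded at 2,000 per well, rested 5 hr at 37C, then exposed to DMSO-dissolved compounds for 24 hr. Activation was read as luciferase luminescence.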

[8] = target: Peroxisome proliferator-activated receptor gamma (Homo sapiens) (UniProt P37231); experiment: qHTS assay to identify small molecule agonists of the peroxisome proliferator-activated receptor gamma (PPARg) signaling pathway (AID 743094; active = well fitted activation curve with a large enough effect in the signal ratio in the repeat runs, not every such curve was filed as active; the % refers to the signal ratio)
Peroxisome proliferator-activated receptor gamma (Homo sapiens), sequence (P37231 whole entry, looked up): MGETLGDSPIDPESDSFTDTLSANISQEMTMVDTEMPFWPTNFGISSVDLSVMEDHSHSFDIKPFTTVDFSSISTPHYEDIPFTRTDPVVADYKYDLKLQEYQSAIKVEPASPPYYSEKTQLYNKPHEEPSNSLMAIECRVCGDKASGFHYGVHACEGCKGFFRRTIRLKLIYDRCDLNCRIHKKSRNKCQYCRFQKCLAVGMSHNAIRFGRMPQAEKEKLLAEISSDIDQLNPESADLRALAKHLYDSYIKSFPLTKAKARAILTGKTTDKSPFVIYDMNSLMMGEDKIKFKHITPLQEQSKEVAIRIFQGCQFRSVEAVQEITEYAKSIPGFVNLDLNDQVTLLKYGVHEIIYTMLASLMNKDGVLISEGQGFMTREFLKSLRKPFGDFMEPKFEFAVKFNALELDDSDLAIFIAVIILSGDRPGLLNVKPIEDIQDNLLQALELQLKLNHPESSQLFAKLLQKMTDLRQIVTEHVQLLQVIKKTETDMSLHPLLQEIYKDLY
How it was run: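 Stably transfected HEK293H cells (GeneBLAzer PPARg UAS-bla) were incubated with test substances for 17 h at 37C after a 5 h pre-incubation; beta-lactamase activity was then detected by FRET substrate fluorescence.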
% is set by controls: 0 for no effect and ±100 for the full control effect.

CC1(C)S[C@@H]2[C@H](NC(=O)C3(N)CCCCC3)C(=O)N2[C@H]1C(=O)O
inactive: Potency [1] | Potency [2] | Potency [3] | Potency [4] | max activation [5] -4.4% | Potency [6] | Potency [7]

CCOC(=O)c1cc(-c2ccccc2)nc2ccc(C)cc12
inactive: Potency [1] | Potency [2] | Potency [3] | Potency [4] | max activation [5] -2.37% | Potency [6] | Potency [7]

C=C1CC[C@H](O)CC1=C/C=C1\CCC[C@]2(C)[C@@H]([C@H](C)CCCC(C)(C)O)CC[C@@H]12
inactive: Potency [1] | Potency [4] | max activation [5] -20.1% | Potency [6] | Potency [7]

CCCCC/C=C\C/C=C\C/C=C\CCCCC(=O)O
inactive: Potency [1] | Potency [2] | Potency [3] | Potency [4] | max activation [5] -0.879% | Potency [6] | Potency [7]

CNC(=O)[C@H](Cc1c[nH]c2ccccc12)NC(=O)[C@@H](CC(=O)NO)CC(C)C
inactive: Potency [4] | max activation [5] 15% | Potency [6] | Potency [7]

CC[C@]1(O)CC2CN(CCc3c([nH]c4ccccc34)[C@@](C(=O)OC)(c3cc4c(cc3OC)N(C)[C@H]3[C@@](O)(C(N)=O)[C@H](O)[C@]5(CC)C=CCN6CC[C@]43[C@@H]65)C2)C1 (some centres undefined)
inactive: Potency [4]

OCC(O)CO
inactive: Potency [4] | max activation [5] -5.18%

Cc1cc2nc3c(=O)[nH]c(=O)nc-3n(C[C@H](O)[C@H](O)[C@H](O)COP(=O)(O)OP(=O)(O)OC[C@H]3O[C@@H](n4cnc5c(N)ncnc54)[C@H](O)[C@@H]3O)c2cc1C
inactive: Potency [4] | max activation [5] -0.0695% | Potency [6] | Potency [7]

CO[C@H]1C[C@H](O[C@@H]2/C(C)=C/C[C@@H]3C[C@@H](C[C@]4(CC[C@H](C)[C@@H](C5CCCCC5)O4)O3)OC(=O)[C@@H]3C=C(C)/C(=N/O)[C@H]4OC/C(=C\C=C\[C@@H]2C)[C@]43O)O[C@@H](C)[C@@H]1O
inactive: Potency [1] | Potency [2] | Potency [3] | Potency [4] | max activation [5] -0.144% | Potency [6] | Potency [7]

C[C@@H]1CCC2[C@@H](C)[C@@H](O)O[C@@H]3O[C@@]4(C)CC[C@@H]1[C@@]23OO4 (some centres undefined)
inactive: Potency [4] | max activation [5] -10.7% | Potency [6] | Potency [7]

C[N+]1(C)[C@@H]2CC(OC(=O)C(O)(c3cccs3)c3cccs3)C[C@H]1[C@@H]1O[C@@H]12 (some centres undefined)
inactive: Potency [1] | Potency [2] | Potency [4] | max activation [5] -1.38% | Potency [6] | Potency [7]

CNC(C)[C@@H]1CC[C@@H](N)[C@@H](O[C@H]2[C@H](O)[C@@H](O[C@H]3OC[C@](C)(O)[C@H](NC)[C@H]3O)[C@H](N)C[C@@H]2N)O1 (some centres undefined)
inactive: Potency [4] | max activation [5] -0.0148% | Potency [6] | Potency [7]

O=C(O)CCC/C=C\C[C@@H]1[C@@H](/C=C/[C@@H](O)COc2cccc(Cl)c2)[C@H](O)C[C@@H]1O
inactive: Potency [1] | Potency [2] | Potency [3] | Potency [4] | max activation [5] -0.0632% | Potency [6] | Potency [7]

CC(O)CN(C)C (centres undefined)
inactive: Potency [1] | Potency [2] | Potency [3] | Potency [8] | Potency [4] | max activation [5] -0.0612% | Potency [6] | Potency [7]

CC(O)[C@@H]1NC(=O)[C@H](Cc2ccccc2)NC(=O)[C@H](C(C)O)NC(=O)[C@H](CCCCN)NC(=O)[C@H](Cc2c[nH]c3ccccc23)NC(=O)[C@H](Cc2ccccc2)NC(=O)[C@H](Cc2ccccc2)NC(=O)[C@H](CC(N)=O)NC(=O)[C@H](CCCCN)NC(=O)[C@@H](NC(=O)CNC(=O)[C@H](C)N)CSSC[C@@H](C(=O)O)NC(=O)[C@H](CO)NC1=O (some centres undefined)
inactive: Potency [1] | Potency [2] | Potency [3] | Potency [8] | Potency [4] | max activation [5] -3.53% | Potency [6] | Potency [7]

O=C(O)c1ccc(NC(=O)[C@H](Cc2ccc(O)cc2)NC(=O)c2ccccc2)cc1
inactive: Potency [1] | Potency [2] | Potency [3] | Potency [8] | Potency [4] | max activation [5] 0.18% | Potency [6] | Potency [7]

Cc1ncc(COP(=O)(O)O)c(CN)c1O
inactive: Potency [1] | Potency [2] | Potency [3] | Potency [8] | PLD induction [4] -1.52% [at 7.66 µM] | max activation [5] 0.341% | Potency [6] | Potency [7]

C[C@H](O)[C@H](O)[C@H]1CNc2nc(N)[nH]c(=O)c2N1
inactive: Potency [1] | Potency [2] | Potency [3] | Potency [8] | Potency [4] | max activation [5] -2.27% | Potency [6] | Potency [7]

OC[C@H]1OC([S-])[C@H](O)[C@@H](O)[C@@H]1O.[Au+] (some centres undefined)
inactive: Potency [1] | Potency [2] | Potency [3] | Potency [4] | max activation [5] -6.36% | Potency [6] | Potency [7]

CC(=O)Nc1ccc(OC(=O)c2ccccc2O)cc1
inactive: Potency [1] | Potency [2] | Potency [3] | Potency [8] | Potency [4] | max activation [5] -2.95% | Potency [6] | Potency [7]

CN[C@@H]1[C@H](O[C@H]2[C@H](O[C@H]3[C@H](O)[C@@H](O)[C@H](N=C(N)N)[C@@H](O)[C@@H]3N=C(N)N)O[C@@H](C)[C@]2(O)CO)O[C@@H](CO)[C@H](O)[C@H]1O
inactive: Potency [1] | Potency [2] | Potency [3] | Potency [8] | Potency [4] | max activation [5] -1.72% | Potency [6] | Potency [7]

Cc1ccc(S(=O)(=O)NC(=O)N[C@@H](C)Cc2ccccc2)cc1
inactive: Potency [1] | Potency [2] | Potency [3] | Potency [8] | Potency [4] | max activation [5] 4.79% | Potency [6] | Potency [7]

COC(=O)CCC[N+](C)(C)C
inactive: Potency [1] | Potency [2] | Potency [3] | Potency [8] | Potency [4] | max activation [5] -0.156% | Potency [6] | Potency [7]
